Compound activity deposited in PubChem by The Scripps Research Institute Molecular Screening Center.
Hits are enriched below; roughly 4.8% of the tested compounds scored in any of these assays.
hgDAF-12 ag: activates the H. glycines DAF-12 receptor ligand-binding domain; HEK293 GAL4-hgDAF12 UAS-luciferase reporter, agonist luminescence; normalized to butyrate control; 370,000 tested, 1.8% active; AID 687014; activation, % at 6.8 µM;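 active = activation above a cutoff set at the mean of all screened compounds plus 3 SD, cut at about 10% in these data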
SMARCA2 act: activators of SMARCA2 function; MG213 cells, MMTV-luciferase reporter, dexamethasone, overnight; 370,000 tested, 1% active; AID 652017; activation, % at 9.1 µM; in the data active = activation above about 7.8%
DAX1 inh-1: inhibitors of DAX1 repression of SF-1 activated StAR promoter. HEK293T StAR-luciferase reporter, SF-1/DAX-1 repression relief. 370,000 tested, 1.1% active. inhibition, % at 6.8 µM;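 active = inhibition above the mean over all tested compounds plus 3 SD, cut at about 3.6% in these data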;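 note: higher inhibition means more luminescence from relief of DAX-1 repression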
DAX1 inh-2: inhibits human nuclear receptor DAX1; P51843; HEK293 Gal4-DAX1 luciferase reporter, luminescence; inhibition, % at 6.75 µM; 340,000 tested, 0.99% active;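 active = inhibition above the mean over all tested compounds plus 3 SD, cut at about 4.2% in these data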;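 note: inhibition shows as a rise in luminescence from relieved DAX1 repression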
Target sequence (P51843 207-470 limits assumed): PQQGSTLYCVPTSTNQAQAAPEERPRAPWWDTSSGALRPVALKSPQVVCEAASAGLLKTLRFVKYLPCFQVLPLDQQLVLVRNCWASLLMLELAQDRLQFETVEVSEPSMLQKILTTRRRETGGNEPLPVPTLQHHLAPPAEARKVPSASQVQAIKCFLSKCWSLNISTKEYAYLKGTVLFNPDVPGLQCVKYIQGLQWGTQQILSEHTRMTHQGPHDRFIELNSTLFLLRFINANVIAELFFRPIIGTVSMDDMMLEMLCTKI
hcDAF12 agonist: H. contortus DAF-12 activation, primary screen; 370,000 tested, 1.4% active; activation, % at 6.8 µM; HEK293 hcDAF-12 lit1-tk-luc reporter, luminescence; 0% DMSO, 100% Δ7-dafachronic acid;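 active = activation above the mean of all tested compounds plus 3 SD, cut at about 5.5% in these data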
ssDAF12 agonist: S. stercoralis DAF-12 activation, primary screen; HEK293 ssDAF-12/GRIP1 lit1-tk-luc reporter, luminescence; % of 3 µM dafachronic acid response; activation, % at 6.8 µM; 370,000 tested, 1% active;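 active = activation above the mean over all tested compounds plus 3 SD, cut at about 0.9% in these data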
Each line names hits and unclear results; the compound was inactive in the other large screens.

O=C(/C=C/Nc1ccc(F)cc1)c1ccco1	none
Oc1ccccc1N=Cc1c(O)ccc2ccccc12	hcDAF12 agonist 5.9
C/C(=N\NC(=O)c1ccccc1N)c1ccc(NC(=O)Cc2ccccc2)cc1	DAX1 inh-2 6.9
O=C(CCc1nc(-c2ccccc2F)no1)NCCc1ccc(F)cc1	none (no result: DAX1 inh-2)
COC(=O)c1cc2c(c3c4cc(F)ccc4n(S(=O)(=O)c4cccc(C)c4)c13)C(=O)N(Cc1ccc(C(F)(F)F)cc1)C2	none (no result: DAX1 inh-2)
COC(=O)c1ccc(-c2ccc(F)cc2)nc1C	hgDAF-12 ag 11.9
Cc1ccccc1CN1CCCCC(NC(=O)C2CCCC2)C1=O (stereo unspecified)	none (no result: DAX1 inh-2)
COc1cc(NS(=O)(=O)c2ccc3c(c2)C(C)(C)C(=O)N3C)cc(OC)c1	DAX1 inh-2 5.0
CCCCn1c(N)c(N(CC)C(=O)COc2ccc(C#N)cc2)c(=O)[nH]c1=O	ssDAF12 agonist 1.3
Cc1cc2c(cc1C)-n1nnnc1C(N1CCN(c3ccccn3)CC1)C(c1ccc3c(c1)OCO3)=N2 (stereo unspecified)	hcDAF12 agonist 6.3 (no result: DAX1 inh-2)
Clc1cccc(CNc2ccn3nc(-c4ccccc4)cc3n2)c1	none (no result: DAX1 inh-2)
COC(=O)c1cc2c(c3c4cc(C)ccc4n(S(=O)(=O)c4ccc(C)cc4)c13)C(=O)N(Cc1ccccc1OC)C2	none (no result: DAX1 inh-2)
Cc1ccc(S(=O)(=O)NC2c3cccc4cccc(c34)C2Sc2nncn2C)cc1 (stereo unspecified)	none
CCn1c(COc2ccccc2)nnc1SCC(=O)Nc1ccc(Oc2ccccc2)cc1	none (no result: DAX1 inh-2)
Cc1ccc(S(=O)(=O)N2CCCC2C(=O)N2CCN(c3ccccc3)CC2)cc1C (stereo unspecified)	none (no result: DAX1 inh-2)
Cc1ccc(NCc2n[nH]c(=S)n2-c2cccc(Cl)c2)cc1	DAX1 inh-2 4.5
C=CCN1C(=O)[C@@H](CC(=O)NCc2cccc3ccccc23)[C@]2(C(=O)OC)CCCCC=C12	none (no result: DAX1 inh-2)
CC(/C=N/NC(=O)CSc1nc2ccccc2n1C)=C\c1ccco1	hcDAF12 agonist 6.0
CC(=O)Nc1cccc(-c2csc(Nc3cc(C)ccn3)n2)c1	hgDAF-12 ag 10.9
O=C(NCc1cccc2ccccc12)C1CCCN(c2nc3ccccc3o2)C1 (stereo unspecified)	none (no result: DAX1 inh-2)
Cc1ccc(-n2ncc(C(=O)NC3CC3)c2C2CCN(C(=O)OC(C)(C)C)CC2)cc1	none
COc1ccc(CCCC(=O)O)c(C)c1	ssDAF12 agonist 1.5
CCC[C@H]1[C@@H](N(C)Cc2ccccc2)CC[C@@]23CCCN2C(=O)CCC[C@@H]13	none (no result: SMARCA2 act, DAX1 inh-1, DAX1 inh-2)
COc1cccc(N2CCc3c(C)nc4ccc(Cl)cc4c32)c1	none
NC1=NC(=O)/C(=C\c2cccnc2)S1	hgDAF-12 ag 12.4
O=S1(=O)c2c(cccc2N2CCC[C@H]2CO)OCCCN1C1CC1	none (no result: DAX1 inh-2)
CC(=O)c1c(C)[nH]c(C(=O)Nc2cccnc2)c1C	none
O=C(O)COn1c(-c2ccccc2)nc2ccc(Cl)cc21	ssDAF12 agonist 1.1
FC(F)(F)c1nnc(N2CCN(c3ccc(Cl)cc3)CC2)s1	DAX1 inh-2 5.2
O=C(N/N=C/c1c[nH]c2ccccc12)c1ccncc1	none
Cc1nc2ccc(NC(=O)Cc3c(F)cccc3Cl)cc2s1	hgDAF-12 ag 11
Cc1cc(NC(=O)c2ccc(Cl)cc2Cl)no1	hgDAF-12 ag 12, DAX1 inh-2 6.7
C[C@@H]1CN([C@H](C)CO)C(=O)CCCn2nncc2CO[C@H]1CN(C)C(=O)c1ccccc1	hgDAF-12 ag 13
C=CCN1c2ccccc2Sc2cnccc21	none
C=CCN=C1NC(CCc2ccccc2)C(C(=O)OC)=C(C)N1Cc1ccccc1C(F)(F)F (stereo unspecified)	none (no result: DAX1 inh-2)
Cc1cc(C(=O)CSc2nnnn2C)c(C)n1C1CC1	hgDAF-12 ag 12
CC(NC(=O)C12CC3CC(CC(O)(C3)C1)C2)c1ccccc1 (stereo unspecified)	DAX1 inh-2 5.7
CC(=O)c1ccc(-c2nnc(CCC(=O)N(C)Cc3cccc4cnccc34)o2)s1	none
